{"source": "PubChem BioAssay (NCI)", "note": "This is part of a sample that, as a whole, favours compounds with a hit. Of some 83,000 tested, about 20% had one in any assay.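 Compound tested at a single concentration for 48 hours in 96-well plates; a percent growth value below 10 was scored as active.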 The source made the active and inactive calls.", "data": [{"system": "SN12C renal", "assay": "NCI-60 one-dose screen, 48 h (100 = growth as untreated, 0 = no growth, -100 = all killed)", "settings": "10 µM unless noted", "values": [{"smiles": "COc1cc(/C=C/C(=O)c2ccccc2)ccc1Oc1nc(Nc2ccc(F)cc2)nc(N(C)C)n1", "growth": "-5.73% (active)"}, {"smiles": "CN(C)CCCNC(=O)c1cc(NC(=O)c2cc(NC(=O)c3ccc(/C=C/c4ccccc4)cc3)cn2C)cn1C", "growth": "49.3% (inactive)"}, {"smiles": "COc1ccc(C(=O)/C=C/c2ccc(Oc3nc(Nc4ccc(F)cc4)nc(N(C)C)n3)c(OC)c2)cc1", "growth": "32.2% (inactive)"}, {"smiles": "CN(C)CCOc1ccc(C(=O)C2[C@H](c3ccc(Cl)cc3)[C@@H](c3ccccc3)NC23C(=O)Nc2ccc(Br)cc23)cc1", "note": "(stereo partly drawn)", "growth": "7.21% (active)"}, {"smiles": "COc1ccc(-c2ccc(SCC(=O)NCCc3ccc(S(N)(=O)=O)cc3)nn2)cc1", "growth": "87.3% (inactive)"}, {"smiles": "Cc1nc(Nc2ncc(C(=O)Nc3c(C)cccc3Cl)s2)cc(N2CCN(CCCNC(=O)COc3ccc(C4CCC(=O)NC4=O)cc3)CC2)n1", "note": "(stereo not drawn)", "growth": "25.2% (inactive)"}, {"smiles": "C=C1CCC2C3(C)COC(c4ccc(F)cc4)OC3CCC2(C)C1C/C=C1/C(=O)OCC1O", "note": "(stereo not drawn)", "growth": "-11.3% (active)"}, {"smiles": "O=C1NC(=O)/C(=C/c2ccccc2OCc2cc3ccccc3nc2Cl)S1", "growth": "81.4% (inactive)"}, {"smiles": "O=C(COc1ccc(NC(=O)Nc2ccc(Cl)c(Cl)c2)cc1)N=Nc1c(O)[nH]c2ccc(Br)cc12", "growth": "-20.9% (active)"}, {"smiles": "COc1cccc(/C=C/c2nc3ccccc3c(=O)n2CC(=O)Nc2ccc(Cl)cc2)c1", "growth": "39.2% (inactive)"}, {"smiles": "COc1ccc(C(=O)/C=C/c2cccc(Cl)c2)cc1S(N)(=O)=O", "growth": "-25.3% (active)"}, {"smiles": "COc1cc(C2CC(c3cc(OC)c(OC)c(OC)c3)=NN2c2ccccc2)ccc1OCc1ccc(C)cc1", "note": "(stereo not drawn)", "growth": "95.1% (inactive)"}, {"smiles": "CCOP(=O)(OCCCl)c1nc(-c2ccc(C)cc2)oc1NCc1ccccc1", "note": "(stereo not drawn)", "growth": "70.4% (inactive)"}, {"smiles": "Cc1ccccc1[C@H]1C(C(=O)c2ccc(Cl)cc2)C2(N[C@@H]1c1ccccc1)C(=O)Nc1ccccc12", "note": "(stereo partly drawn)", "growth": "-94.9% (active)"}, {"smiles": "Cc1ccccc1[C@H]1C(C(=O)c2ccc(Cl)cc2)C2(N[C@@H]1c1ccccc1)C(=O)Nc1ccc(Br)cc12", "note": "(stereo partly drawn)", "growth": "-82.1% (active)"}, {"smiles": "COc1cccc(/C=C/C(=O)c2ccc(OC)c(S(N)(=O)=O)c2)c1", "growth": "14.5% (inactive)"}, {"smiles": "Cn1cc(NC(=O)c2cc(NC(=O)c3ccc(/C=C/c4ccccc4)cc3)cn2C)cc1C(=O)NCCCN1CCOCC1", "growth": "43.4% (inactive)"}, {"smiles": "CN1CCN(Cc2ccc(C(=O)Nc3cccc(C#Cc4cccc5[nH]nc(N)c45)c3)cc2C(F)(F)F)CC1", "growth": "-94.7% (active)"}, {"smiles": "CCCn1cc(-c2nc(Nc3ccc(C(=O)NCCCCNc4cccc5c4C(=O)N(C4CCC(=O)NC4=O)C5=O)cc3)nc3[nH]ccc23)cn1", "note": "(stereo not drawn)", "growth": "12.3% (inactive)"}, {"smiles": "COc1c(F)ccc(C(=O)Nc2ccc3nc(NC(=O)C4CCCN(S(=O)(=O)c5ccc(C(F)(F)F)cc5)C4)sc3c2)c1F", "note": "(stereo not drawn)", "growth": "82.4% (inactive)"}, {"smiles": "Cn1nc(C(F)(F)F)cc1-c1cc(Cl)c(COc2ccc(Cl)cc2)c(-c2ccc(Cl)c(C(F)(F)F)c2)c1O", "growth": "-51.4% (active)"}, {"smiles": "COc1ccc(C(=O)/C=C/c2ccccc2Br)cc1S(N)(=O)=O", "growth": "-25.6% (active)"}, {"smiles": "COc1ccc2c(c1)c(/C=N/Nc1ccc3ccccc3n1)cn2C", "growth": "-71.7% (active)"}, {"smiles": "COc1c(F)ccc(C(=O)Nc2ccc3nc(NC(=O)C4CCCN(S(=O)(=O)c5ccc(Br)c(F)c5)C4)sc3c2)c1F", "note": "(stereo not drawn)", "growth": "87.7% (inactive)"}, {"smiles": "COc1cc(OC)cc(-c2cc3ccc(N(C)C)cc3c(=O)[nH]2)c1", "growth": "36.7% (inactive)"}, {"smiles": "CC12CC[C@@H]3[C@]4(C)COC(c5cn[nH]c5-c5ccc(Br)cc5)O[C@@H]4CC[C@@]3(C)[C@@H]1CC(C1=CCOC1=O)O2", "note": "(stereo partly drawn)", "growth": "57.5% (inactive)"}, {"smiles": "CC12CC[C@@H]3[C@]4(C)COC(c5cn[nH]c5-c5cccc(Cl)c5)O[C@@H]4CC[C@@]3(C)[C@@H]1CC(C1=CCOC1=O)O2", "note": "(stereo partly drawn)", "growth": "47.9% (inactive)"}, {"smiles": "CCCSc1nc(Nc2ccc(S(N)(=O)=O)cc2)c(C#N)c(-c2ccc(Cl)cc2)n1", "growth": "-16.2% (active)"}, {"smiles": "C=C1CC[C@@H]2[C@]3(C)COC(c4cn[nH]c4-c4ccc(Br)cc4)O[C@@H]3CC[C@@]2(C)[C@@H]1C/C=C1/C(=O)OCC1O", "note": "(stereo partly drawn)", "growth": "-64.9% (active)"}, {"smiles": "Cc1cnc(C(=O)NNc2nc3cc(F)ccc3n3c(C(=O)N4CC5CC(C4)N5)ccc23)cn1", "growth": "32.1% (inactive)"}, {"smiles": "CCCSc1nc(Nc2ccc(S(N)(=O)=O)cc2)c(C#N)c(-c2cc(OC)c(OC)c(OC)c2)n1", "growth": "20.4% (inactive)"}, {"smiles": "C=C1CCC2C3(C)COC(c4ccccc4)OC3CCC2(C)C1CC(NCc1ccccc1)C1=CCOC1=O", "note": "(stereo not drawn)", "growth": "79.4% (inactive)"}, {"smiles": "C=C1CC[C@@H]2[C@]3(C)COC(c4ccccc4)O[C@@H]3CC[C@@]2(C)[C@@H]1C/C=C1/C(=O)OCC1OC(C)=O", "note": "(stereo partly drawn)", "growth": "-96.9% (active)"}]}]}
